About 83,000 compounds went through this panel and 20% of them were active in at least one assay; those are over-represented in the sample as a whole.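 Results are percent growth after 48 hours of single-concentration exposure. 100 means growth as in untreated cells, lower positive values show inhibition; negative values down to -100 show cell death.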 A number with no mark means an inactive call. Activity calls are given as the source filed them. How the source made its calls: active means growth percent below 10; inactive means the rest.
These compounds were tested on A549/ATCC NSCLC (assay: NCI-60 one-dose screen, 48 h (100 = growth as untreated, 0 = no growth, -100 = all killed)). Details: 10 µM unless noted.
In the case of Nc1c(C(=O)c2ccc(Cl)cc2)sc(Nc2ccccc2)c1-c1nc2ccccc2s1, the growth is reported as 17.8%. Cn1nc(-c2ccc(Cl)cc2)nc2c(=O)n(C)c(=O)nc1-2 was tested, and the growth was -25.2% (active). Work on Cc1ccc(C2=Nc3c(N)nc(N)nc3NC(c3cccc(Nc4ccnc5cc(C(F)(F)F)ccc45)c3)C2)cc1 (stereo unspecified) yielded a growth of 30.1%. Compound COC(=O)[C@H](C)NC(=O)c1ccc(NC(=O)c2[nH]c(C)c(Cl)c2Cl)c(OCCN)c1 has a growth of 98.1%. CC(C)=CC(=O)C1C(=O)c2ccccc2C1=O showed a growth of 106%. C=CCn1c(SCC(=O)Nc2ccc(C(=O)/C=C/c3ccc(Cl)cc3)cc2)nnc1-c1ccc(Cl)c(Cl)c1 was tested, and the growth was 67.4%. In the case of CC(C)n1cc(C2=C(c3cccc4ccccc34)C(=O)NC2=O)c2cc(Br)ccc21, the growth is reported as 60.5%. CC1(C)C2=C(C(=O)N1Cc1ccccc1)C(c1ccco1)N(C(=O)C1CCC1)CCN2 (stereo unspecified) gave a growth of 75.8%. For COc1cc(OC)cc(C(=O)Nc2cnc(Nc3ccc(N4CCOCC4)nc3)nc2Oc2ccc(C(F)(F)F)cc2)c1, the growth was 35.4%. C=C(c1ccc(C(=O)O)c(F)c1)c1cc2c(cc1C)C(C)(C)C=CC2(C)C gave a growth of 38.1%. Work on O=C1c2c(c3c4cc(F)ccc4oc3c3[nH]c4ccccc4c23)C(=O)N1O yielded a growth of 54.2%. In the case of CCCN1C(=O)N(CCC)C2C1NC(=S)N2/N=C/C=C/c1ccccc1OC (stereo unspecified), the growth is reported as 13.1%. In the case of O=C(Nc1ccccc1)Nc1ccccc1CNc1nc(Nc2ccc(OCCN3CCCC3)cc2)ncc1Cl, the growth is reported as 59.4%. Work on O=C1NC(=O)C(=Cc2cc(-c3ccc(Cl)cc3)n(-c3ccccc3)n2)C(=O)N1 yielded a growth of 97.4%. In the case of COc1ccc(-c2nc3cc(C(=O)NC4CCCCC4)ccc3n2C2CCCCC2)cc1, the growth is reported as 89.4%. O=c1ccc2c(ccc3ncccc32)o1 gave a growth of 98.2%. With CC/C(=C(/c1ccc(Cl)cc1)c1ccc(OCCN(CC)CC)cc1)c1ccc(OC)cc1 the growth was 48.8%. In the case of COc1ccc(N2C(=O)/C(=C/C(Cl)=C/c3ccc([N+](=O)[O-])cc3)SC2=S)cc1, the growth is reported as -0.282% (active). Compound CCOC(=O)CC1CSC(N/N=C(/C)c2cccc(C(F)(F)F)c2)=N1 (stereo unspecified) has a growth of 87.7%. Work on CSc1nc(N)c2c(n1)NC(c1ccccc1)C1CCc3ccccc3C1=N2 (stereo unspecified) yielded a growth of 72.2%. COc1cc2cc(Oc3ccc(NC(=O)Nc4ccc(F)c(C(F)(F)F)c4)cc3)c(C)nc2cc1OCCN1CCCCC1 was tested, and the growth was -45.9% (active). In the case of O=C(Nc1ncc(Cc2ccccc2)s1)c1cc(-c2ccccc2)nc2ccccc12, the growth is reported as 98.2%. CN1CCN(Cc2ccc(NC(=O)c3cncc(C#Cc4cnc(N)c5ncccc45)c3)cc2Cl)CC1 gave a growth of 74.7%. In the case of COc1c(O[C@@H]2OC(CO)[C@H](O)[C@H](O)C2O)cc2oc3cc(O)c(CC=C(C)C)c(O)c3c(=O)c2c1CC=C(C)C (stereo partly specified), the growth is reported as 97.4%. COc1cccc(-c2cc(-c3ccc(Nc4nc(Nc5ccc(Cl)cc5)nc(Nc5ccc(Cl)cc5)n4)cc3)nc(N)c2C#N)c1 was tested, and the growth was 43%. Compound O=C(NCCN1CCOCC1)c1cncnc1Nc1ccc2c(ccn2Cc2ccccn2)c1 has a growth of 101%.

These compounds were tested on 786-0 renal in the same assay as above. Details: 10 µM unless noted.
For Clc1nc(N2CCC[N+]3(CC2)CC[N+]2(CCCNCC2)CC3)nc(N2CCC[N+]3(CC2)CC[N+]2(CCCNCC2)CC3)n1 (stereo unspecified), the growth was 72.8%. In the case of O=C(Nc1ccccc1CNc1nc(Nc2ccc(OCCN3CCCC3)cc2)ncc1Cl)NC1CCCCC1, the growth is reported as -25.2% (active). With Cc1nc2c(c(-c3ccccc3)n1)Cc1c(ccc3ccccc13)O2 the growth was 98.7%. COC(CCP(=O)(c1ccccc1)c1ccccc1)(C(=O)c1ccccc1)c1ccccc1 (stereo unspecified) gave a growth of 89.4%. Nc1ncc(-c2ccc3ncnc(N4CCc5cc(F)c(Cl)cc54)c3c2)cc1C=O was tested, and the growth was 8.62% (active). Work on CC(C)(C)n1cc(-c2ccnc(NCCNS(=O)(=O)c3ccc(C(F)(F)F)cc3)c2)c(-c2ccccc2)n1 yielded a growth of 80.5%. For Clc1ccc(C2=Nn3c(nnc3-c3cc(Cl)cc(Cl)c3Cl)SC2)cc1, the growth was 3.83% (active). Work on O=C(NC1CCCCCC1)c1ccc2c(=O)n3c(nc2c1)CCCCC3 yielded a growth of 106%. In the case of C=C1C(=O)O[C@H]2[C@H]1CC/C(CNC(=O)/C=C/c1cc(OC)c(OC)c(OC)c1)=C\CC[C@@]1(C)O[C@@H]21, the growth is reported as -68.5% (active). Cc1c(CC(=O)Nc2ccccc2)nnn1-c1ccccc1 showed a growth of 107%. CCn1c2ccccc2c2cc(C(O)c3cccc4ncccc34)ccc21 (stereo unspecified) was tested, and the growth was 6.42% (active). CSc1nc(CC(C)C)c(C#N)c(=O)n1C was tested, and the growth was 57.9%. In the case of Oc1c(Cl)cc(Cl)c2ccc(CN3CCNCC3)nc12, the growth is reported as 49.2%. CO[C@H]1CC(c2ccc[nH]2)=N[C@]12O[C@@H](C)C[C@@H]1CCCCCCCc3ccc([nH]3)[C@H]12 gave a growth of 11.7%. In the case of Nc1c(C(=O)c2ccc(Cl)cc2)sc(Nc2ccccc2)c1-c1nc2ccccc2s1, the growth is reported as 8.1% (active). With Cn1nc(-c2ccc(Cl)cc2)nc2c(=O)n(C)c(=O)nc1-2 the growth was -82.2% (active). Cc1ccc(C2=Nc3c(N)nc(N)nc3NC(c3cccc(Nc4ccnc5cc(C(F)(F)F)ccc45)c3)C2)cc1 (stereo unspecified) showed a growth of 20.9%. COC(=O)[C@H](C)NC(=O)c1ccc(NC(=O)c2[nH]c(C)c(Cl)c2Cl)c(OCCN)c1 showed a growth of 98.6%. Work on CC(C)=CC(=O)C1C(=O)c2ccccc2C1=O yielded a growth of 105%. For C=CCn1c(SCC(=O)Nc2ccc(C(=O)/C=C/c3ccc(Cl)cc3)cc2)nnc1-c1ccc(Cl)c(Cl)c1, the growth was 82.9%. CC(C)n1cc(C2=C(c3cccc4ccccc34)C(=O)NC2=O)c2cc(Br)ccc21 was tested, and the growth was 54.9%. With CC1(C)C2=C(C(=O)N1Cc1ccccc1)C(c1ccco1)N(C(=O)C1CCC1)CCN2 (stereo unspecified) the growth was 99.5%. With COc1cc(OC)cc(C(=O)Nc2cnc(Nc3ccc(N4CCOCC4)nc3)nc2Oc2ccc(C(F)(F)F)cc2)c1 the growth was 54.8%. Work on C=C(c1ccc(C(=O)O)c(F)c1)c1cc2c(cc1C)C(C)(C)C=CC2(C)C yielded a growth of 89.2%. In the case of O=C1c2c(c3c4cc(F)ccc4oc3c3[nH]c4ccccc4c23)C(=O)N1O, the growth is reported as 47.6%. In the case of CCCN1C(=O)N(CCC)C2C1NC(=S)N2/N=C/C=C/c1ccccc1OC (stereo unspecified), the growth is reported as 35.6%. With O=C(Nc1ccccc1)Nc1ccccc1CNc1nc(Nc2ccc(OCCN3CCCC3)cc2)ncc1Cl the growth was 9.35% (active). In the case of O=C1NC(=O)C(=Cc2cc(-c3ccc(Cl)cc3)n(-c3ccccc3)n2)C(=O)N1, the growth is reported as 82.5%. In the case of COc1ccc(-c2nc3cc(C(=O)NC4CCCCC4)ccc3n2C2CCCCC2)cc1, the growth is reported as 88.3%. Compound O=c1ccc2c(ccc3ncccc32)o1 has a growth of 110%. CC/C(=C(/c1ccc(Cl)cc1)c1ccc(OCCN(CC)CC)cc1)c1ccc(OC)cc1 gave a growth of 49.5%. In the case of COc1ccc(N2C(=O)/C(=C/C(Cl)=C/c3ccc([N+](=O)[O-])cc3)SC2=S)cc1, the growth is reported as -77.7% (active). CCOC(=O)CC1CSC(N/N=C(/C)c2cccc(C(F)(F)F)c2)=N1 (stereo unspecified) showed a growth of 97%. For CSc1nc(N)c2c(n1)NC(c1ccccc1)C1CCc3ccccc3C1=N2 (stereo unspecified), the growth was 69.2%. Work on COc1cc2cc(Oc3ccc(NC(=O)Nc4ccc(F)c(C(F)(F)F)c4)cc3)c(C)nc2cc1OCCN1CCCCC1 yielded a growth of 61.9%. O=C(Nc1ncc(Cc2ccccc2)s1)c1cc(-c2ccccc2)nc2ccccc12 gave a growth of 105%. CN1CCN(Cc2ccc(NC(=O)c3cncc(C#Cc4cnc(N)c5ncccc45)c3)cc2Cl)CC1 was tested, and the growth was -78.2% (active). In the case of COc1c(O[C@@H]2OC(CO)[C@H](O)[C@H](O)C2O)cc2oc3cc(O)c(CC=C(C)C)c(O)c3c(=O)c2c1CC=C(C)C (stereo partly specified), the growth is reported as 106%. Work on COc1cccc(-c2cc(-c3ccc(Nc4nc(Nc5ccc(Cl)cc5)nc(Nc5ccc(Cl)cc5)n4)cc3)nc(N)c2C#N)c1 yielded a growth of 59.2%. O=C(NCCN1CCOCC1)c1cncnc1Nc1ccc2c(ccn2Cc2ccccn2)c1 was tested, and the growth was 98.5%.

— PubChem BioAssay (NCI)
